The structures appear in SMILES notation. About 710 (39%) of roughly 1,800 compounds were called active. Another 28% or so got no clear call; they are omitted.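 The calls were made as follows: active = luciferase signal rise whose fitted curve crosses a set activity limit at or below the top valid tested dose; inconclusive = flat fit with 30 to 70% rise, or poor fit; inactive = signal falling, flat within 30%, or crossing above top dose.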 The list is a sample of the results. Potency and affinity values are given separately.

The nature of this assay: luciferase activators in glycosylation-insensitive reporter cells, dose response, counter-screen for N-linked glycosylation inhibitor project, D54 LucT cells, luminescence, cherry pick (AID 624404).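 Also: 0% = median neutral control signal and 100% = twice that signal.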 Particulars: D54 LucT luciferase reporter counterscreen, 24 h; series mostly up to 19.5 µM; activity increase (luciferase signal): at the top concentration. A general note: Counterscreens check selectivity or assay interference.
For `O=C(NCCN1C(=O)S/C(=C\c2cccc(Cl)c2Cl)C1=O)C1=COCCO1`, the “activity increase (luciferase signal)” value is 34.6% (inactive).
Consider `Cc1noc2ncnc(Sc3ccc(Cl)cc3)c12`, for which the “activity increase (luciferase signal)” value is -4.08% (inactive).
The same measure for `CCn1c(=O)cc(C(=O)OC)sc1=Nc1ccc(F)c(F)c1`: 10.2% (inactive); for `COC(=O)c1cc(=O)n(Cc2ccco2)c(=Nc2ccc(F)cc2)s1`: 8.46% (inactive).
On to `CCN(CC(=O)Nc1ccccc1OC)CC(=O)Nc1ccccc1-c1ccccc1`, for which the “activity increase (luciferase signal)” value was 67.6% (inactive).
The result for `CCCc1cc(C(=O)N/N=C/c2ccc(C)o2)c2ccccc2n1` reads 2.39% (inactive); that for `COc1ccc(C(=O)NCCN(C)C)c2nc3ccccc3cc12`, 34% (inactive); that for `O=C(/C=C/c1ccc(-c2ccccc2[N+](=O)[O-])o1)c1ccc(Br)cc1`, 23.2% (inactive).
The result for `N#Cc1cc2[nH]c3ccccc3c2[n+](-c2ccc([N+](=O)[O-])cc2)c1N` reads 4.59% (inactive); that for `Cn1cnc([N+](=O)[O-])c1Sc1nc2ccccc2[nH]1`, -2.72% (inactive); that for `CCn1c(=O)c2cc(C(=O)NCCN(C)C)sc2c2ccccc21`, 29.2% (inactive).
For the molecule `CCN(CC)CCNc1ccc(CO)c2oc3ccccc3c(=O)c12`, the “activity increase (luciferase signal)” value was 30.6% (inactive).
Regarding `CCN(CC)CCNc1ccc(CO)c2oc3cc(Cl)ccc3c(=O)c12`, the “activity increase (luciferase signal)” value is 19.5% (inactive).
With `Cn1nc(C(F)(F)F)c(/C=N/OC(=O)c2ccccc2Cl)c1SCc1ccc(Cl)cc1`, the “activity increase (luciferase signal)” value is -3.74% (inactive).
For `CCCCc1ccc(N/C(N)=N/c2nc(C)cc(C)n2)cc1`, the “activity increase (luciferase signal)” value is -16.7% (inactive).
The result for `Cc1cc(C)nc(/N=C(\N)Nc2ccc(OCCC(C)C)cc2)n1` reads -50.5% (inactive); that for `O=C(/C=C/c1ccc([N+](=O)[O-])s1)N1CCCCC1`, -39.5% (inactive).
On to `CC1CN(C(=O)/C=C/c2ccc([N+](=O)[O-])s2)CC(C)O1` (centres undefined), for which the “activity increase (luciferase signal)” value is 2.29% (inactive).
For the molecule `Cc1c(-c2cccc(Cl)c2)nc2ccccc2c1C(=O)OC/C(O)=C(\C#N)c1nc2ccccc2[nH]1`, the “activity increase (luciferase signal)” value is 40.5% (inactive).
Regarding `COc1ccc(C=C(c2nc3ccccc3s2)c2nc3ccccc3s2)cc1O`, the “activity increase (luciferase signal)” value is -30.8% (inactive).
The result for `COCC(=O)OC/C(O)=C(\C#N)c1nc2ccccc2[nH]1` reads -10.2% (inactive); that for `CC(=O)Nc1cccc(-c2ccnc3c2CC(C(=O)NCc2ccco2)O3)c1` (centres undefined), 12.1% (inactive).
With `COc1ccc(NC(=O)C2Cc3c(-c4ccc5c(c4)OCO5)ccnc3O2)cc1` (centres undefined), the “activity increase (luciferase signal)” value was 38.2% (inactive).
The result for `CS(=O)(=O)Nc1cccc(NC(=O)C2Cc3c(-c4ccccc4)ccnc3O2)c1` (centres undefined) reads -27.7% (inactive); that for `COc1ccc(NC(=O)C2Cc3c(-c4cccc(C(C)=O)c4)ccnc3O2)cn1` (centres undefined), 50.2% (inactive); that for `COc1ccc(CCCNC(=O)C2Cc3c(-c4cccc(C(C)=O)c4)ccnc3O2)cc1` (centres undefined), 44.8% (inactive).
The result for `COc1ccc2nc(C)cc(Nc3ccc(N4CCOCC4)cc3)c2c1` reads 24.5% (inactive); that for `COc1ccc(Nc2cc(C)nc3ccc(OC)cc23)cc1`, 1.85% (inactive); that for `CN(C1=C(NC(=O)c2ccc(Cl)cc2)C(=O)c2ccccc2C1=O)c1ccccc1`, -0.769% (inactive).
The result for `CC[C@@H]1CC=C[C@H]2[C@H]1C(=O)N(Cc1ccccc1)[C@H]2c1ccoc1` reads 8.68% (inactive); that for `NC(=O)/C=C\C(=O)Nc1cccc(C(F)(F)F)c1`, 11.1% (inactive); that for `O=C(OCn1ncc(Cl)c(Cl)c1=O)c1ccc(C(F)(F)F)cc1`, -6.69% (inactive).
With `C=CCOc1ccc(C2C(C#N)=C(N)N(Nc3ccccc3)C3=C2C(=O)CCC3)cc1OC` (centres undefined), the “activity increase (luciferase signal)” value is 31.8% (inactive).
With `COc1cc(-c2cc3nc(NCCOc4ccccc4)ccn3n2)cc(OC)c1OC`, the “activity increase (luciferase signal)” value was 30.5% (inactive).
Turning to `CCOC(=O)/C=C(\C)Sc1cc(=O)oc2ccccc12`, the “activity increase (luciferase signal)” value was 15.5% (inactive).
Take `O=C(N=Nc1c(O)[nH]c2ccc(Br)cc12)c1cc(-c2cccs2)nc2ccccc12`: the “activity increase (luciferase signal)” value was -65.6% (inactive).
`CCc1ccc(/C=N/NC(=O)c2cc(-c3ccncc3)nc3ccccc23)s1`: the “activity increase (luciferase signal)” value was 16.7% (inactive).
The result for `C=C(C)Cc1c(C)c(C#N)c2nc3ccccc3n2c1NCCCN(C)C` reads -13.5% (inactive); that for `COc1cc(C2c3cc4c(cc3OC(Nc3ccc(C(=O)O)cc3)C2C)OCO4)cc(OC)c1OC` (centres undefined), 5.76% (inactive).
The same measure for `COc1ccc(CCCNC(=O)C2(C)Cc3c(-c4ccc5c(c4)OCO5)ccnc3O2)cc1` (centres undefined): 0% (inactive).
The same measure for `Clc1cccc(Cl)c1Cn1cnc2c(NCc3ccco3)ncnc21`: -16.4% (inactive); for `Cc1ccc2cc(CN(CCCN(C)C)C(=O)NCc3ccccc3)c(=O)[nH]c2c1C`: -11.8% (inactive); for `CCN(CC)Cc1cc(Nc2c3ccccc3nc3c4ccccc4n(C)c23)cc(CN(CC)CC)c1O`: 13% (inactive).
With `COc1ccc2[nH]c3c(N4CCC(O)(c5cccc(C(F)(F)F)c5)CC4)ncnc3c2c1`, the “activity increase (luciferase signal)” value is 19.1% (inactive).
For the molecule `COc1ccc(CN2C(=O)C(C)Nc3ncnc(N4CCc5ccccc5C4)c32)cc1` (centres undefined), the “activity increase (luciferase signal)” value was 14.3% (inactive).
With `Cc1nc2ccccc2c2oc(C(=O)NCCCN3CC(C)CC(C)C3)cc12` (centres undefined), the “activity increase (luciferase signal)” value was 20.9% (inactive).
The result for `O=C(NCC1CCCO1)c1cc(-c2ccccc2)on1` (centres undefined) reads 171% (inactive).
The result for `O=C1C=C(Nc2ccc(Cl)cc2Cl)CC(c2ccco2)C1` (centres undefined) reads 27.5% (inactive); that for `NC(=O)CC(NC(=O)Cc1ccc(Cl)cc1)c1ccc(NC2CCN(Cc3ccccc3)CC2)c([N+](=O)[O-])c1` (centres undefined), 12.3% (inactive); that for `NC(=O)CC(NC(=O)Cc1ccc(Br)cc1)c1ccc(NCc2cc(F)ccc2F)c([N+](=O)[O-])c1` (centres undefined), 21.3% (inactive).
The result for `NC(=O)CC(NC(=O)Cc1ccc(Cl)cc1)c1ccc(NC2CCCC2)c([N+](=O)[O-])c1` (centres undefined) reads 42.6% (inactive).
In the case of `NC(=O)CC(NC(=O)c1ccc(Br)cc1)c1ccc(N2CCCCCCC2)c([N+](=O)[O-])c1` (centres undefined), the “activity increase (luciferase signal)” value was 35.9% (inactive).
Take `NC(=O)CC(NC(=O)Cc1ccc(Cl)cc1)c1ccc(NC2CC3CCC2C3)c([N+](=O)[O-])c1` (centres undefined): the “activity increase (luciferase signal)” value was 4.52% (inactive).
The result for `O=C(CC1Sc2ccccc2NC1=O)NNc1ccc(Cl)c(Cl)c1` (centres undefined) reads 28% (inactive); that for `CCCCOc1ccccc1C1CC(=O)NC2=C1C(=O)CCC2` (centres undefined), 26.3% (inactive); that for `CC(C)Nc1ccc(C(CC(N)=O)NC(=O)Cc2ccc(Br)cc2)cc1[N+](=O)[O-]` (centres undefined), 12.9% (inactive).
The result for `COc1ccc(C=CC(=O)c2ccc3cc(OC)c(OC)cc3c2)cc1OC` reads 11.3% (inactive); that for `COc1ccc(NC(=O)c2cccc(Oc3ccccc3)c2)cn1`, 187% (inactive); that for `O=C(NC1CCCCC1)C(c1cccnc1)N(C(=O)CCl)c1cccc(Cl)c1` (centres undefined), -95.4% (inactive).
The result for `Cc1cccc(N2C(=O)CC(N3CCN(C(=O)c4ccccc4)CC3)C2=O)c1` (centres undefined) reads 26% (inactive).
In the case of `Cn1c(C(=O)NC2CCCCCC2)cc2c(=O)n(C)c3ccccc3c21`, the “activity increase (luciferase signal)” value is 91.6% (inactive).
The result for `C[C@H](CO)N1C[C@H](C)[C@@H](CN(C)Cc2ccccc2)Oc2ccc(NC(=O)CCCCCC(=O)Nc3ccccc3N)cc2C1=O` reads 14.3% (inactive).
The result for `Cc1ccc(S(=O)(=O)N(C)C[C@@H]2Oc3ccc(NC(=O)CCC(F)(F)F)cc3CC(=O)N([C@@H](C)CO)C[C@@H]2C)cc1` reads 8.68% (inactive); that for `COc1ccc(CN(C(=O)c2ccc(CN3CCOCC3)o2)C(C(=O)NCC2CCCO2)c2ccc(F)cc2)cc1` (centres undefined), -5.22% (inactive).
On to `COC(=O)COc1cccc2c(=O)n(CC(=O)NCc3ccccc3)ccc12`, for which the “activity increase (luciferase signal)” value was 51.9% (inactive).
Regarding `COc1ccc(CC(=O)N/N=C/c2c(C)n(C)c3ccccc23)cc1OC`, the “activity increase (luciferase signal)” value was -5.77% (inactive).
For `C[C@@H]1[C@@H](Sc2ccccc2)CC(=O)O[C@@H]1c1ccc(-c2ccccc2)cc1`, the “activity increase (luciferase signal)” value is -38% (inactive).
The result for `COc1ccc(-c2nc(C(N)=O)c3[nH]c(=O)n(-c4cccc(Cl)c4)c3n2)cc1OC` reads 20.6% (inactive); that for `COc1ccc(NC(=O)c2oc3ccccc3c2NC(=O)c2ccco2)cc1`, -4.3% (inactive).
Turning to `COc1ccc(OC)c(S(=O)(=O)Nc2ccc(-c3ccc4nnc(C)n4n3)cc2)c1`, the “activity increase (luciferase signal)” value is 51.9% (inactive).
Consider `COc1cc(OC)cc(C(=O)c2c(C)c(C#N)c3ccccn23)c1`, for which the “activity increase (luciferase signal)” value was -23.7% (inactive).
`CCc1nc(SCC(=O)c2ccc3c(c2)OCCO3)c2ccccc2n1`: the “activity increase (luciferase signal)” value is 14.6% (inactive).
Regarding `Cn1c(SCC(=O)Nc2cccc(F)c2)nc2c([nH]c3ccccc32)c1=O`, the “activity increase (luciferase signal)” value was 6.37% (inactive).
`CC(=O)N1N=C(c2ccccc2)OC1c1ccc([N+](=O)[O-])s1` (centres undefined): the “activity increase (luciferase signal)” value is 34.8% (inactive).
`CCOc1cc(CNc2ccc3cn[nH]c3c2)ccc1OC`: the “activity increase (luciferase signal)” value was -19.4% (inactive).
As to `COC(=O)c1cccc(Nc2c3c(nc4ccccc24)CCC3)c1`, the “activity increase (luciferase signal)” value was 19% (inactive).
The same measure for `CC(=O)c1cccc(Nc2cc(C)nc3c(C)cccc23)c1`: 4.36% (inactive).
For `Cc1ccc(OCCNC(=O)c2cccc(S(=O)(=O)NCc3ccccc3)c2)cc1`, the “activity increase (luciferase signal)” value was 0% (inactive).
The result for `CCN(CC)CCCNc1nc2cc(OC)c(OC)cc2c2nc(-c3ccccc3)nn12` reads 22.1% (inactive).
The same measure for `Cc1cc(NC(=O)/C=C/C(=O)N(CC(=O)NC2CCCC2)c2ccc(F)cc2)no1`: -17.1% (inactive); for `Cc1cc(Br)ccc1NC(=O)CCCOc1cc(=O)n(C)c2ccccc12`: 58.2% (inactive); for `CC(C)CCNC(=O)Cn1c(=O)oc2cc(S(=O)(=O)N3CC(C)CC(C)C3)ccc21` (centres undefined): 29.3% (inactive).
The same measure for `O=C(/C=C/Sc1ccccc1)c1ccccc1`: 12% (inactive); for `O=C(/C=C/Sc1ccc(C(F)(F)F)cn1)c1ccccc1`: 14.9% (inactive); for `O=C(CSc1c2c(nc3ccc(Cl)cc13)CCCC2)N1CCN(C(=O)c2ccco2)CC1`: 7.36% (inactive).
For the molecule `COc1ccccc1N1CCN(S(=O)(=O)CCNC(=O)c2cc(OC)c(OC)c(OC)c2)CC1`, the “activity increase (luciferase signal)” value is 28.3% (inactive).
As for `CCn1c2ccccc2c2cc(NC(=O)c3cc(OC)c(OC)c(OC)c3)ccc21`, the “activity increase (luciferase signal)” value is -0.943% (inactive).
In the case of `COCCNc1nc(NCc2ccccc2)nc2ccsc12`, the “activity increase (luciferase signal)” value was -8.4% (inactive).
As to `Cc1cc(N2CCCCC2)nc(NCc2ccccc2)n1`, the “activity increase (luciferase signal)” value was -31.7% (inactive).
For `Cc1cccc2c1NC(=O)/C2=C\C(=O)c1cccs1`, the “activity increase (luciferase signal)” value was 20.6% (inactive).
The same measure for `O=C(NCCC1=CCCCC1)C1CCC(CNc2nc(=S)[nH]c3ccccc23)CC1` (centres undefined): 31.7% (inactive).
The result for `COc1cc(NC(=O)c2ccccc2F)ccc1NC(=O)c1cc2ccccc2o1` reads 8.43% (inactive).
In the case of `COC(=O)c1ccccc1-c1ccc(C(c2c(C)[nH][nH]c2=O)c2c(C)[nH][nH]c2=O)o1`, the “activity increase (luciferase signal)” value was -10.3% (inactive).
The result for `COc1cc(C2Sc3ccccc3NC3=C2C(=O)OC3)cc(OC)c1OC` (centres undefined) reads 42.2% (inactive).
The same measure for `Cc1cnc(NC(=O)c2cc(S(=O)(=O)N(C)C)ccc2N2CCCC2)s1`: -29.3% (inactive).
The result for `CCOc1ccc(OCC)c(NC(=O)c2nnn(CC(=O)Nc3cc(C)cc(C)c3)c2N)c1` reads 37.3% (inactive); that for `CCc1cccc(NC(=O)c2cc(S(=O)(=O)N(C)C)ccc2N2CCCC2)c1`, 23% (inactive); that for `CCOc1cc(NC(=O)CCl)c(OCC)cc1NC(=O)CCl`, 11% (inactive).
As for `CN(C)/N=C/c1ccc(Sc2ccc([N+](=O)[O-])cc2[N+](=O)[O-])o1`, the “activity increase (luciferase signal)” value is 4.59% (inactive).

The values are drawn from PubChem BioAssay AID624404 (Broad Institute, 2012).
